UHRF1 binding – human UHRF1 methylated DNA binding inhibitors; inhibition, % at 4.4 µM; UHRF1 binding to methylated oligo, TR-FRET; hit rate 0.75% among 370,000; in the data active means inhibition above about 21%;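 further: UHRF1 SRA domain binding a hemimethylated CpG hairpin DNA probe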
PLC-beta3 inh – PLC-beta3 (human) inhibition, primary screen; inhibition, % at 12.2 µM; hit rate 0.18% among 370,000; Purified PLC-beta3, fluorogenic substrate, fluorescence; Q01970; in the data active means inhibition above about 11%
LEDGF integ inh – blocks HIV-1 LEDGF/p75-dependent DNA integration. TR-FRET IN-LEDGF/p75 DNA integration, Eu/Cy5. inhibition, % at 3.7 µM. hit rate 0.64% among 370,000. AID 743269;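 active means inhibition above the screen-wide mean plus 3 SD, cut at about 13% in these data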;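 further: signal is the Cy5 over europium emission ratio at 671 and 618 nm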
PLC-gamma1 inh – PLC-gamma1 (human) inhibition, primary screen; purified PLC-gamma1, fluorogenic substrate, fluorescence; hit rate 0.84% among 370,000; inhibition, % at 12.2 µM; AID 720700; P19174; in the data active means inhibition above about 9.5%
Target sequence (P19174 whole entry, looked up): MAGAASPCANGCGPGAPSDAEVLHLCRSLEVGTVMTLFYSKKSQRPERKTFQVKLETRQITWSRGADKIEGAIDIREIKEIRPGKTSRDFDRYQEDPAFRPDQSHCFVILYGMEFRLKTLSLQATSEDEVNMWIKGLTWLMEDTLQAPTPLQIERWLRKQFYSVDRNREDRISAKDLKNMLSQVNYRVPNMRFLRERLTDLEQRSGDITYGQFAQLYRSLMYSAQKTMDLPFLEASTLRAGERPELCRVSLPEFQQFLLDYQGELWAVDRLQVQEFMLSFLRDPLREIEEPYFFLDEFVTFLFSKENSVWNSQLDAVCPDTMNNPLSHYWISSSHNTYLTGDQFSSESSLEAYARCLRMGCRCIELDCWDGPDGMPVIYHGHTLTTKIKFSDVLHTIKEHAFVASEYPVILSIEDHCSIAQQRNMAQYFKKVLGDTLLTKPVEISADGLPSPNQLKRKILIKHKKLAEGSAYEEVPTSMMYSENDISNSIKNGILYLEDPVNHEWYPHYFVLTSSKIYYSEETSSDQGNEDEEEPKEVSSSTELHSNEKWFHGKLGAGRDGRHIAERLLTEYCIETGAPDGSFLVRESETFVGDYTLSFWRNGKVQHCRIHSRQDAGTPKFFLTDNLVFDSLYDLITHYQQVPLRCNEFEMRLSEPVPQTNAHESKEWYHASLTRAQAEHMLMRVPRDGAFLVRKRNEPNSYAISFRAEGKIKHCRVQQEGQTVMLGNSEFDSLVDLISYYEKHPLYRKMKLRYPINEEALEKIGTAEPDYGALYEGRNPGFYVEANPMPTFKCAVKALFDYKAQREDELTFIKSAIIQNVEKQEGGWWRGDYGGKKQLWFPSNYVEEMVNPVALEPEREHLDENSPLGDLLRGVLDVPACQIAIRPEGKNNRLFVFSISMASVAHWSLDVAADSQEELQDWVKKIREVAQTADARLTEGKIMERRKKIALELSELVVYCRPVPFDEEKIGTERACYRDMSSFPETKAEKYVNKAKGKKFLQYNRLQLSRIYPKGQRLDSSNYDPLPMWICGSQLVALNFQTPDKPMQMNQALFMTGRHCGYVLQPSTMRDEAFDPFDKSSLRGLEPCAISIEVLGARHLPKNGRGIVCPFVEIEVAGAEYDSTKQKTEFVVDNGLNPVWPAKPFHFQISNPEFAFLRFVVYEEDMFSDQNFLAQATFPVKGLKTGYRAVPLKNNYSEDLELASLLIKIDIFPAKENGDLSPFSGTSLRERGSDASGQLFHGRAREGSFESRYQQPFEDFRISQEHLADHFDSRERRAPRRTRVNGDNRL
MBD2 DNA inh – MBD2-methylated oligo binding inhibition. TR-FRET, MBD2 binding to methylated oligonucleotide. inhibition, % at 4.4 µM. hit rate 0.31% among 370,000. AID 686964; in the data active means inhibition above about 13%
A number is an active result; n = inactive. This is a sample that favours compounds with a hit; in the whole collection about 2.3% have one here.

SMILES | UHRF1 binding | PLC-beta3 inh | LEDGF integ inh | PLC-gamma1 inh | MBD2 DNA inh
O=C(Nc1ccncc1)c1ccc2c(c1)C(=O)N(C1CCCCC1)C2=O | 26 | n | n | n | n
Cc1cc(NS(=O)(=O)c2ccc(NC(=O)Cc3ccc(Cl)c(Cl)c3)cc2)on1 | n | n | n | n | n
CC(=NCCc1ccccc1)C1=C(O)CSC1=O | n | n | n | n | n
O=C(CCc1ccc(O)c(O)c1)N/N=C/c1ccc2c(c1)OCO2 | 21 | n | 33 | n | n
Cc1ccccc1CN1[C@@H](C)[C@H](c2ccccc2)Oc2cccc(N3CCCC(C)C3)c2S1(=O)=O (some centres not stated) | n | n | n | n | n
O=C1C(=Cc2cn(-c3ccccc3)nc2-c2ccc(OCc3ccccc3F)cc2)SC(=S)N1CCS(=O)(=O)O | 58 | n | n | n | n
CCOC(=O)[C@@]12CN(C(=O)OC(C)(C)C)CC=C1N(Cc1ccc(OC)cc1)C(=O)[C@H]2CC(=O)NCc1ccc(C)o1 | n | n | n | n | n
COc1cccc(CNC(=O)CCCN2C(=O)COc3ccc(C)cc32)c1OC | n | n | n | n | n
CC(=O)N1CC=CC1(C)C(=O)O (configuration not stated) | 30.9 | n | n | n | n
CCOc1ccc(S(=O)(=O)Nc2cccc(C(=O)N(C)CC(=O)Nc3ccc(OC)cc3)c2)cc1 | n | n | 44 | n | n
COc1ccc(NC(=O)CN2CCC(C)CC2)c([N+](=O)[O-])c1 | n | n | n | n | n
Cc1cc(C)n2nc(SCCC(=O)NCc3ccccc3)nc2n1 | 36.3 | n | n | n | n
COc1ccccc1CCn1cnc(-c2cccc(F)c2)c1CC(C)C | n | n | n | n | n
CCOc1ccc(NC(=O)N2CCC(C(=O)c3ccc(F)cc3)CC2)cc1 | 21.5 | n | n | n | n
C=CC[C@@H]1NN2C(=O)[C@@H](CCCC)[C@@H]3c4ccccc4C=NN3[C@@H]2c2ccccc21 | n | n | n | n | n
CCOc1ccc(S(=O)(=O)Nc2cccc(C(=O)N(C)CC(=O)Nc3cccc(OC)c3)c2)cc1 | n | n | n | n | n
Cc1ccc(CNC(=O)OC(C)(C)C)c(/C=C/S(=O)(=O)NC2CCCC2)c1 | n | n | n | n | n
CC1CCC(C(=O)NNC(=O)c2cc(-c3ccco3)[nH]n2)CC1 (configuration not stated) | n | n | n | n | n
Brc1ccc(-c2nc3ccc(Br)cn3c2Cc2ccccc2)cc1 | 21 | n | n | n | n
O=C(NCc1ccc(Cl)cc1)C1CCCN(c2ncccn2)C1 (configuration not stated) | n | n | n | n | n
CC(=O)Nc1ncc2c(n1)CC(c1ccco1)CC2=O (configuration not stated) | n | n | n | n | n
C=CCn1c(SCC(N)=O)nnc1-c1ccc(C)cc1 | n | n | n | n | n
CCCCC(C(=O)NC(=O)NCc1ccccc1)N1C(=O)c2ccccc2C1=O (configuration not stated) | 23 | n | n | n | n
C/C=C(\C)C(=O)OC1CC(C)(C)C[C@H]2C3=CC[C@@H]4[C@@]5(C)CCC(O[C@@H]6O[C@@H](C(=O)O)[C@@H](O)C(O[C@@H]7OC[C@H](O)[C@@H](O)[C@@H]7O[C@@H]7OC(CO)C(O)[C@@H](O)[C@@H]7O)C6O[C@@H]6OC(CO)C(O)C(O)C6O)[C@@](C)(CO)[C@@H]5CC[C@]4(C)[C@]3(C)CC(O)[C@@]12CO (some centres not stated) | n | n | 26 | n | n
CCOC(=O)C1CCCN(C(=O)c2cccc(S(=O)(=O)N(C)c3ccc(OC)cc3)c2)C1 (configuration not stated) | n | n | n | n | n
SMILES | UHRF1 binding | PLC-beta3 inh | LEDGF integ inh | PLC-gamma1 inh | MBD2 DNA inh
CCOc1ccccc1NC(=O)C1C2CCC3C(CCC21)C3(Cl)Cl (configuration not stated) | 26 | n | n | n | n
CN(CCc1ccccc1)C(=O)c1ccc(NC(=O)Cc2ccc(NC(=O)C3CCCN(C(=O)C4CCC4)C3)cc2)cc1 (configuration not stated) | n | n | n | n | n
CC(C)c1ccc(S(=O)(=O)N2CCN(CCC(=O)Nc3ccc(N(C)C)cc3)CC2)cc1 | 23 | n | n | n | 15
COc1ccc(C(=O)/C(=C/N(C)C)S(=O)(=O)c2ccccc2)cc1 | 55 | n | n | n | n
COC(=O)c1ccc2nc(-c3ccc(F)cc3)c(Cc3ccsc3)n2c1 | 23.8 | n | n | n | n
O=C(Nc1ccccc1)n1ccc2ccc(-c3ccc4cc[nH]c4c3)cc21 | n | n | n | n | n
Cc1ccc(C(=O)NC2CCS(=O)(=O)C2)cc1S(=O)(=O)N1CCCCCC1 (configuration not stated) | 23 | n | n | n | n
COc1ccc(C(=O)N2CCC(N3CCN(c4ccccc4)CC3)CC2)cc1OC | n | n | n | n | n
CCOC(=O)N1CCC2(CC1)NCCc1c2[nH]c2ccccc12 | 25 | n | n | n | n
CN1CCC(C)(C(=O)Nc2cccc(Oc3ccccc3)c2)C1 (configuration not stated) | n | n | n | n | n
COc1ccc(S(=O)(=O)N/N=C(/C)c2ccncc2)cc1 | 27 | n | n | n | n
C=CCN1C(=O)[C@@H](CC(=O)NCCCCc2ccccc2)[C@]2(C(=O)OC)CCCCC=C12 | n | n | n | n | n
COCCNC(=O)C1CCCN(C(=O)c2cc(C(C)(C)C)nn2C)CC1 (configuration not stated) | 25.0 | n | n | n | n
CN(Cc1ccccc1)C(=O)c1ccc(NC(=O)Cc2ccc(NC(=O)C3CCN(C(=O)C4CC4)CC3)cc2)cc1 | n | n | n | n | n
CN(C(=S)NC(=O)C12CC3CC(CC(C3)C1)C2)c1ccc(O)cc1 | n | n | 15.3 | n | n
CSc1nnc(-c2cccc(NC(=O)c3ccccc3)c2)n1C | 25.8 | n | n | n | n
COc1ccc(/C=N/N2C(C)CCCC2C)cc1O (configuration not stated) | n | n | n | n | n
CCOc1ccc(-n2c(C)cc(C(=O)NS(=O)(=O)c3ccc(C)cc3)c2C)cc1 | 52 | n | n | n | n
COc1ccc(C#CCN(C)/C(N)=N/C(=O)OCc2ccccc2)cc1 | n | n | n | n | n
CSc1nc(-c2ccc(Cl)cc2)nn1S(=O)(=O)c1ccccc1 | 21 | n | n | n | n
CCOC(=O)C(C)Sc1nnc2c3ccccc3n(C)c2n1 (configuration not stated) | n | n | n | n | n
Oc1cccc(C=Nc2cccc3ccccc23)c1O | n | n | n | n | n
CCN(CC(=O)Nc1ccc(OC)cc1)C(=O)c1ccc(NS(=O)(=O)c2ccc(C(C)=O)cc2)cc1 | 23 | n | n | n | n

From PubChem
